Source: PubChem BioAssay AID1159580 (chemical genetic matrix, 2015)
Values joined by “and” are separate entries in the source; they are usually repeats but may differ in a detail not shown here. Identical values can stand only once. Screen size: about 5,500 compounds; about 2,000 (36%) were called active. Roughly 18% stayed inconclusive and do not appear here. No stated cut-off is given here; in the data, active means normalized growth mostly below about 0.91 (no sharp cut-off); inconclusive means no clear call, values can overlap the other calls; inactive means mostly above about 0.92. Some of the results follow.

Test: chemical genetic growth profiling, strain panel (AID 1159580);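 further: tested at 20 µM; growth read once vehicle control cultures reached saturation at 30 °C; 1 = growth at the plate median or of vehicle wells; lower values mean less growth of the strain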
Settings: S. cerevisiae deletion strains, growth OD

Measured: normalized growth

CCCN(CCC)c1c([N+](=O)[O-])cc(C(F)(F)F)cc1[N+](=O)[O-]
inactive: locus YAL013W, strain DEP1, active compounds read low 1.02 | locus YAL021C, strain ccr4, active compounds read low 1 | locus YAL026C, strain drs2, active compounds read low 0.999 | locus YAL030W, strain snc1, active compounds read low 1 | locus YBL061C, strain skt5, active compounds read low 1.01 | locus YBR009C, strain hhf1, active compounds read low 0.995 | locus YBR021W, strain FUR4, active compounds read low 1.03 | locus YBR023C, strain chs3, active compounds read low 1.01 | locus YBR171W, strain sec66, active compounds read low 0.985 | locus YBR229C, strain ROT2, active compounds read low 1 | locus YBR231C, strain swc5, active compounds read low 1.02 | locus YBR279W, strain paf1, active compounds read low 1.01 | locus YCL011C, strain gbp2, active compounds read low 0.97 | locus YCL016C, strain dcc1, active compounds read low 1 | locus YCL029C, strain bik1, active compounds read low 1.01 | locus YCL061C, strain MRC1, active compounds read low 0.984 | locus YCL069W, strain vba3, active compounds read low 0.977 | locus YCR088W, strain abp1, active compounds read low 0.976 | locus YDL005C, strain med2, active compounds read low 1.01 | locus YDL035C, strain GPR1, active compounds read low 1.04 | locus YDL040C, strain nat1, active compounds read low 1 | locus YDL074C, strain BRE1, active compounds read low 1.04 | locus YDL101C, strain DUN1, active compounds read low 0.997 | locus YDL134C, strain PPH21, active compounds read low 0.995 | locus YDL185W, strain tfp1, active compounds read low 1.02 | locus YDL192W, strain arf1, active compounds read low 1.02 | locus YDR001C, strain nth1, active compounds read low 0.981 | locus YDR069C, strain doa4, active compounds read low 1.02 | locus YDR101C, strain arx1, active compounds read low 1.01 | locus YDR137W, strain rgp1, active compounds read low 0.957 | locus YDR150W, strain NUM1, active compounds read low 1.02 | locus YDR159W, strain sac3, active compounds read low 0.989 | locus YDR162C, strain NBP2, active compounds read low 1 | locus YDR195W, strain ref2 0.987 | locus YDR297W, strain sur2, active compounds read low 1 | locus YDR318W, strain mcm21, active compounds read low 1.01 | locus YDR334W, strain swr1, active compounds read low 0.994 | locus YDR335W, strain msn5, active compounds read low 1.01 | locus YDR388W, active compounds read low 1 | locus YDR392W, strain spt3, active compounds read low 0.919 | locus YDR502C, strain sam2, active compounds read low 1.02 | locus YEL003W, strain gim4, active compounds read low 0.974 | locus YEL037C, strain rad23, active compounds read low 0.988 | locus YEL061C, strain CIN8 (second series), active compounds read low 0.981 | locus YEL061C, strain CIN8, active compounds read low 1.01 | locus YER015W, strain faa2, active compounds read low 1.01 | locus YER016W, strain bim1, active compounds read low 1 | locus YER110C, active compounds read low 1.01 | locus YER111C, strain swi4, active compounds read low 0.98 | locus YER155C, strain BEM2 (second series), active compounds read low 1 | locus YER155C, strain BEM2, active compounds read low 1.01 | locus YER167W, strain BCK2, active compounds read low 0.997 | locus YFR010W, strain ubp6, active compounds read low 0.996 | locus YGL078C, strain dbp3, active compounds read low 1.01 | locus YGL086W, strain mad1, active compounds read low 1.01 | locus YGL167C, strain pmr1, active compounds read low 1.01 | locus YGL173C, strain kem1, active compounds read low 1.02 | locus YGL227W, strain vid30, active compounds read low 0.982 | locus YGL240W, strain doc1, active compounds read low 1.05 | locus YGL248W, strain PDE1, active compounds read low 0.99 | locus YGL253W, strain hxk2, active compounds read low 1.01 | locus YGR078C, strain PAC10, active compounds read low 1.02 | locus YGR135W, strain pre9, active compounds read low 1.02 | locus YGR229C, strain SMI1, active compounds read low 1.01 | locus YGR252W, strain gcn5, active compounds read low 1.05 | locus YHR013C, strain ard1, active compounds read low 1.06 | locus YHR027C, strain rpn1, active compounds read low 1.03 | locus YHR030C, strain SLT2, active compounds read low 1.01 and 0.97 | locus YHR079C, strain IRE1 (second series), active compounds read low 1.02 | locus YHR079C, strain IRE1, active compounds read low 0.979 | locus YHR094C, strain hxt1, active compounds read low 1.01 | locus YHR129C, strain ARP1, active compounds read low 0.99 | locus YHR142W, strain chs7, active compounds read low 0.975 | locus YHR200W, strain rpn10, active compounds read low 1.01 | locus YIL066C, strain RNR3, active compounds read low 1.02 | locus YIL073C, strain SPO22, active compounds read low 1.04 | locus YIL125W, strain kgd1, active compounds read low 1 | locus YIR030C, strain dcg1, active compounds read low 1.01 | locus YJL092W, strain hpr5, active compounds read low 0.976 | locus YJL095W, strain BCK1 (second series), active compounds read low 1.01 | locus YJL095W, strain BCK1, active compounds read low 0.99 and 0.98 | locus YJL115W, strain asf1, active compounds read low 0.998 | locus YJL129C, strain trk1, active compounds read low 0.96 | locus YJL134W, strain LCB3, active compounds read low 1 | locus YJL154C, strain vps35, active compounds read low 0.978 | locus YJL164C, strain tpk1, active compounds read low 0.991 | locus YJL166W, strain qcr8, active compounds read low 1.02 | locus YJL168C, strain set2, active compounds read low 1.01 | locus YJL187C, strain SWE1 (second series), active compounds read low 1.02 | locus YJL187C, strain SWE1, active compounds read low 1.01 | locus YJR043C, strain POL32, active compounds read low 1.01 | locus YJR066W, strain TOR1, active compounds read low 0.914
